# Experimental data from ChEMBL document CHEMBL3988442, “University of Dundee, Small-Polar-MMV Screening Library” (2021).
# Legend:
# [1] = molecular target: T1, Aspartate--tRNA(Asp/Asn) ligase (Mycobacterium tuberculosis (strain ATCC 25618 / H37Rv)) (UniProt P9WFW3); assay: Assay for Asp RNA synthetase-1 from Mycobacterium tuberculosis; assay type: functional; design: scale not given: direction of the effect not stated beside the values; details: 30 µM; also: in the data most compounds retested in dose-response had high values
# T1 sequence (whole entry): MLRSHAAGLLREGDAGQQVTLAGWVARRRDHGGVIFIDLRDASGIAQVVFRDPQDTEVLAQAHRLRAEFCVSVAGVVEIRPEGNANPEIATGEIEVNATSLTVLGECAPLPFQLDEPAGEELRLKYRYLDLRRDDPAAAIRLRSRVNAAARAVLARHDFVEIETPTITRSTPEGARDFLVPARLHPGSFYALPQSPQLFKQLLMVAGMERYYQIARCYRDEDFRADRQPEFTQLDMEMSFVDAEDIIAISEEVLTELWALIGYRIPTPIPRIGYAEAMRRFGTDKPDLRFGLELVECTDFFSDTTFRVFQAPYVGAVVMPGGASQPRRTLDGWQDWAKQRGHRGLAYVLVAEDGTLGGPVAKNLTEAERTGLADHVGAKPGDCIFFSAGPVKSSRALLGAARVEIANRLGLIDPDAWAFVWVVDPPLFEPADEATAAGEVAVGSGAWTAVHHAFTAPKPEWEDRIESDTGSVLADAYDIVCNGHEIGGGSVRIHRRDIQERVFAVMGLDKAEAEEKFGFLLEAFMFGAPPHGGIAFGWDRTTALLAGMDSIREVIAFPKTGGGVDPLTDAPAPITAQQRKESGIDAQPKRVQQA
# [2] = molecular target: Shiga toxin 2 (Escherichia coli O157:H7) (UniProt P09385+P09386); assay: E. coli 0.157:H7 Shiga Toxin SOP - stx2 screening assay; assay type: functional; design: scale not given: direction of the effect not stated beside the values; details: 30 µM
smiles,measurement,setting,value
NC(=O)NC(=O)CCN1CCCN(c2nccs2)CC1,Percent Effect,[1],1.54%
same,Percent Effect,[2],-33.2%
Cc1cccc(-c2ccc(C(=O)NCCN(C)C3CC3)c(=O)[nH]2)c1,Percent Effect,[1],4.25%
same,Percent Effect,[2],19.3%
CC(C)c1nc2n(n1)CC(NCc1nnc(C(C)C)o1)CC2 (centres undefined),Percent Effect,[1],5.81%
same,Percent Effect,[2],19.6%
COc1c(CNCc2ccnc(N3CCCC3)c2)c(C)nn1C,Percent Effect,[1],2.34%
same,Percent Effect,[2],-55.3%
Cc1csc(CCCNC(=O)[C@H]2CNC[C@@H](C(=O)N3CCCC3)C2)n1,Percent Effect,[1],-3.08%
same,Percent Effect,[2],-2.63%
CC(=O)N1CCC2(CC1)CC(Oc1ccccc1)CO2 (centres undefined),Percent Effect,[1],-1.48%
same,Percent Effect,[2],-19.5%
O=C(CCn1cccn1)N1CCN(CC(F)F)CC1,Percent Effect,[1],2.16%
same,Percent Effect,[2],15.4%
CCNc1cc2c(nn1)CCN(C(=O)Cc1c(C)noc1C)C2,Percent Effect,[1],0.225%
same,Percent Effect,[2],16%
CS(=O)(=O)N1CC[C@H]2C[C@@H](C(=O)N3CCOCC3)O[C@@H]2C1,Percent Effect,[1],2.65%
same,Percent Effect,[2],5.94%
CC(C)c1nnc2n1CCN(CC(=O)Nc1sccc1C#N)C2,Percent Effect,[1],8.51%
same,Percent Effect,[2],16.9%
Cc1nnc(NC(=O)NCc2cc(F)cc(F)c2)s1,Percent Effect,[1],4.55%
same,Percent Effect,[2],29.7%
CSC(C)C(=O)NCCCc1cc(N)n(-c2ccccc2)n1 (centres undefined),Percent Effect,[1],-3.65%
same,Percent Effect,[2],-1.83%
Cc1ccc(CN2CCn3c(C(=O)N(C)C)cnc3C2)s1,Percent Effect,[1],5.69%
same,Percent Effect,[2],-13.3%
CCc1ccc(C(=O)N2CCN(CCS(C)(=O)=O)CC2)o1,Percent Effect,[1],-3.52%
same,Percent Effect,[2],24.9%
Cn1cccc1CNC(=O)N(CCO)C1CCCc2ccccc21 (centres undefined),Percent Effect,[1],-1.95%
same,Percent Effect,[2],-4.96%
Cc1nnc2n1CCN(C(=O)COCCOc1ccccc1)C2,Percent Effect,[1],-0.422%
same,Percent Effect,[2],-37.2%
CN1CCN(Cc2cn3c(n2)CN(C(=O)N2CCOCC2)CC3)CC1,Percent Effect,[1],5.44%
same,Percent Effect,[2],-16.4%
c1cnn(CC2CN(Cc3nc(-c4ccsc4)no3)CCO2)c1 (centres undefined),Percent Effect,[1],-2.68%
same,Percent Effect,[2],35%
O=C(c1ccc(F)cc1F)N1CC[C@H](O)[C@@H](N2CCOCC2)CC1,Percent Effect,[1],0.28%
same,Percent Effect,[2],-21.2%
CNc1nc2c(s1)C(=O)CN(C(=O)NCc1ccccc1)C2,Percent Effect,[1],1.63%
same,Percent Effect,[2],-6.79%
Cc1cn2c(n1)CCC(NC(=O)c1cc(C(C)C)no1)C2 (centres undefined),Percent Effect,[1],-4.01%
same,Percent Effect,[2],-5.41%
Cc1csc(C2CCCN(C(=O)c3ccc(=O)n(C)n3)C2)n1 (centres undefined),Percent Effect,[1],3.09%
same,Percent Effect,[2],-15.3%
O=C(NCCNc1ncccn1)c1ccc(-c2ccco2)[nH]c1=O,Percent Effect,[1],6.93%
same,Percent Effect,[2],10.7%
O=C1CC(c2cccc(O)c2)c2sc(C(=O)O)c(-c3ccccc3)c2N1 (centres undefined),Percent Effect,[1],-3.78%
same,Percent Effect,[2],-24.7%
CC(C)(C)c1nnc(CN2CCN(S(C)(=O)=O)CC2)o1,Percent Effect,[1],1.17%
same,Percent Effect,[2],-26.2%
Cc1ccc(C(C)NC(=O)Cc2c(C)nc3c(c2C)c(=O)[nH]n3C)o1 (centres undefined),Percent Effect,[1],18.6%
same,Percent Effect,[2],-15.3%
COc1ncccc1C(=O)NCC(C)Oc1cccnc1 (centres undefined),Percent Effect,[1],-5.57%
same,Percent Effect,[2],-2.36%
CC(C)CN(Cc1nc2c(cnn2C)c(=O)[nH]1)C(C)C,Percent Effect,[1],-2.77%
same,Percent Effect,[2],0.929%
CC(C)CCC(=O)NC(C)c1nnc2n1CCCCC2 (centres undefined),Percent Effect,[1],1.76%
same,Percent Effect,[2],-17.4%
O=C1CN(Cc2ccc(-c3ccccc3C(=O)O)cc2)CCN1,Percent Effect,[1],5.6%
same,Percent Effect,[2],43.1%
O=C(NCCCn1cccn1)C1(c2ccc(F)cc2)CC1,Percent Effect,[1],-8.14%
same,Percent Effect,[2],-6.77%
c1csc(CN2CCn3c(Cn4cncn4)cnc3C2)n1,Percent Effect,[1],-1.25%
same,Percent Effect,[2],-17.5%
CCC1(CO)CCCN(c2ncccc2C#N)C1 (centres undefined),Percent Effect,[1],-1.73%
same,Percent Effect,[2],-8.75%
Cc1cc(N2CCC(N(C)C(=O)Nc3ccccc3)CC2)nc(C)n1,Percent Effect,[1],7.13%
same,Percent Effect,[2],-20.7%
N#Cc1cc(NC(=O)c2ccsc2)ccc1N1CCC(O)CC1,Percent Effect,[1],3.33%
same,Percent Effect,[2],-57.5%
CN(C)CCN(Cc1ccc(Cl)cc1)C(=O)c1cc[nH]n1,Percent Effect,[1],-3.79%
same,Percent Effect,[2],9.32%
COCc1noc(C2(c3ccc(OC)cc3)CCOCC2)n1,Percent Effect,[1],-1.75%
same,Percent Effect,[2],1.38%
COc1ccc(-n2ccc(C(=O)NCCN3CCCCC3C)n2)cc1 (centres undefined),Percent Effect,[1],4.6%
same,Percent Effect,[2],-18.1%
O=C(c1ccc[nH]1)N1CCN(CC2CCOc3ccccc3C2)CC1 (centres undefined),Percent Effect,[1],4.96%
same,Percent Effect,[2],-20.9%
CC(C)[C@H](NC(=O)NC1CCS(=O)(=O)C1)C(=O)NCc1cccnc1 (some centres undefined),Percent Effect,[1],-2.09%
same,Percent Effect,[2],-28.7%
COc1cc(C)sc1C(=O)N1CC(c2cccnc2)C1,Percent Effect,[1],3.09%
same,Percent Effect,[2],12.6%
CC(C)OCCCNC(=O)CS(=O)(=O)Cc1ccc(Cl)c(Cl)c1,Percent Effect,[1],5.22%
same,Percent Effect,[2],30.4%
CC(=O)N1CCCC(Cc2cncc(Br)c2)CC1 (centres undefined),Percent Effect,[1],-0.223%
same,Percent Effect,[2],-11%
Cc1cnn(CC2CCCCN2CCC(=O)Nc2cc(C)on2)c1 (centres undefined),Percent Effect,[1],1.03%
same,Percent Effect,[2],5.5%
Cc1cnn(CC(C)NCc2nc(-c3ccco3)no2)c1 (centres undefined),Percent Effect,[1],-4.9%
same,Percent Effect,[2],2.91%
N#CC1(C(=O)N2CCN(Cc3ccon3)CC2)CCC1,Percent Effect,[1],-1.89%
same,Percent Effect,[2],3.73%
Cc1nc(CC(=O)N2CCCCC2c2ccn3ccnc3n2)cs1 (centres undefined),Percent Effect,[1],-0.0744%
same,Percent Effect,[2],4.13%
